PubChem BioAssay (Tox21)
Values joined by “and” are separate entries in the source; they are usually repeats but may differ in a detail not shown here. Equal values may be shown once. Results filed as inconclusive are left out. Entries that show only a call come without a potency. More than one record can exist for a structure, and the calls need not agree. Active and inactive are the calls of the source. Unless noted, the call rests on the fitted dose curve; in most records, active means well fitted curve in the direction sought with a large enough effect in the repeat runs; inconclusive means weak or mixed curves; inactive means no such curve, though single readings can be large; an effect the other way counts as inactive or inconclusive.

Tests used:
[1] = target: Bile acid receptor (Homo sapiens) (UniProt Q96RI1); assay: qHTS assay to identify small molecule agonists of the farnesoid-X-receptor (FXR) signaling pathway (AID 743220; active means well fitted activation curve with a large enough effect in the signal ratio in the repeat runs, not every such curve was filed as active; the % refers to the signal ratio)
Outline: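 FXR-UAS-bla HEK 293T cells carrying a UAS-driven beta-lactamase reporter were plated for 5 h at 37C/5% CO2, then exposed to DMSO-dissolved Tox21 10K compounds for 16 h at 37C. A LiveBLAzer B/G FRET substrate was loaded for 2 h at room temperature before fluorescence reading.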

[2] = qHTS assay to identify small molecule antagonists of the farnesoid-X-receptor (FXR) signaling pathway - cell viability counter screen (AID 743221; active means well fitted cell-killing curve with a large enough effect in the repeat runs, not every such curve was filed as active; further: nearly all actives have a fitted effect of over 50% in size; further: potency means the concentration at half of the fitted maximal effect)
Outline: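 GeneBLAzer FXR-UAS-bla HEK 293T cells, compound plus chenodeoxycholic acid (50 uM final), 16 h at 37 C. CellTiter-Glo added to the same wells after the beta-lactamase read; luminescence read after 30 min at room temperature as viability.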

[3] = qHTS assay to identify small molecule agonists of the vitamin D receptor (VDR) signaling pathway - cell viability counter screen (AID 743224); further: nearly all actives have a fitted effect of over 50% in size; further: potency means the concentration at half of the fitted maximal effect
Outline: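 Cells: VDR-bla, 2,000/well, settled 4 h. Treatment: compounds in DMSO, 16 h, 37C/5% CO2. Readout: CellTiter-Glo luminescence after 30 min RT.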

[4] = qHTS assay to identify small molecule antagonists of the vitamin D receptor (VDR) signaling pathway - cell viability counter screen (AID 743225); further: nearly all actives have a fitted effect of over 50% in size; further: potency means the concentration at half of the fitted maximal effect
Outline: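 VDR-UAS-bla HEK 293T cells were plated and incubated 4 h at 37C, then dosed with compound plus 3 nM (final) 1-alpha,25-dihydroxyvitamin D3 for 16 h. After the 2 h beta-lactamase read, viability in the same wells was read as CellTiter-Glo luminescence after 30 min at room temperature.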

[5] = qHTS assay to identify small molecule agonists of the NFkB signaling pathway - cell viability counter screen (AID 1159515; calls by dose curve; further: nearly all actives have a fitted effect of over 55% in size; further: potency means the concentration at half of the fitted maximal effect)
Outline: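 Cells are seeded (2,000 NFkB-bla ME-180 per well), rested overnight, and dosed with DMSO-dissolved compounds for 5 hr at 37 C. Viability is then read by CellTiter-Glo luminescence after 30 min at room temperature.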

[6] = qHTS assay to identify small molecule agonists of the endoplasmic reticulum stress response signaling pathway - cell viability counter screen (AID 1159517; calls by dose curve; further: nearly all actives have a fitted effect of over 50% in size; further: potency means the concentration at half of the fitted maximal effect)
Outline: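 Cpd-treated ESRE-bla HeLa (5 hr, 37 C) → LiveBLAzer 2 hr RT → CellTiter-Glo 30 min RT → luminescence.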

[7] = qHTS assay to identify small molecule antagonists of the retinoid-related orphan receptor gamma (ROR-gamma) signaling pathway - cell viability counter screen (AID 1159520); further: nearly all actives have a fitted effect of over 50% in size; further: potency means the concentration at half of the fitted maximal effect
Outline: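 Tet-on ROR gamma CHO cells (1,000/well) were plated 4 hr, given compounds in DMSO for 2 hr at 37 C, then induced with 1 uM final doxycycline for 16 hr. Viability was read as ATP by CellTiter-Glo luminescence after 30 min.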

[8] = target: Nuclear receptor ROR-gamma (Homo sapiens) (UniProt P51449); assay: qHTS assay to identify small molecule antagonists of the retinoid-related orphan receptor gamma (ROR-gamma) signaling pathway (AID 1159521; further: nearly all actives have a fitted effect of over 50% in size; further: potency means the concentration at half of the fitted maximal effect)
Outline: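 Tet-on ROR-gamma CHO cells with ROR response element-luciferase reporter; compounds added 2 hr before 1 uM doxycycline induction, then 16 hr at 37 C. Antagonism scored as decreased ONE-Glo luminescence.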

[9] = qHTS assay to identify small molecule agonists of the AP-1 signaling pathway - cell viability counter screen (AID 1159525; calls by dose curve; further: nearly all actives have a fitted effect of over 55% in size; further: potency means the concentration at half of the fitted maximal effect)
Outline: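 Each titration point was normalised to DMSO and tetra n-octyl ammonium bromide controls. The read was Cell Titer Glo luminescence after 30 min at RT, following 5 h compound exposure of ME-180 AP-1-bla cells at 37 °C.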

[10] = qHTS assay to identify small molecule agonists of the peroxisome proliferator-activated receptor delta (PPARd) signaling pathway - cell viability counter screen (AID 743211); further: nearly all actives have a fitted effect of over 55% in size; further: potency means the concentration at half of the fitted maximal effect
Outline: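 PPARd-bla HEK293H cells (3000/well) were pre-incubated 5 h at 37 C, then exposed to compound for 17 h at 37 C. After 2 h with LiveBLAzer substrate, CellTiter-Glo was added to the same wells; luminescence read after 30 min at room temperature.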

[11] = target: Peroxisome proliferator-activated receptor delta (Homo sapiens) (UniProt Q03181); assay: qHTS assay to identify small molecule agonists of the peroxisome proliferator-activated receptor delta (PPARd) signaling pathway (AID 743212; calls by dose curve)
Outline: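 Cells expressing a UAS-driven beta-lactamase reporter (PPARd-bla HEK293H) were given test compounds after a 5 h settle and kept at 37 C. Reporter activity was then measured as FRET fluorescence using LiveBLAzer B/G substrate.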

[12] = qHTS assay to identify small molecule antagonists of the peroxisome proliferator-activated receptor delta (PPARd) signaling pathway - cell viability counter screen (AID 743213); further: nearly all actives have a fitted effect of over 50% in size; further: potency means the concentration at half of the fitted maximal effect
Outline: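 HEK293H PPARd UAS-bla cells, 5 h pre-incubation, compound + L165041 300 nM final, 17 h 37 C; B/G FRET substrate 2 h RT; then CellTiter-Glo 30 min RT, luminescence.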

[13] = target: Peroxisome proliferator-activated receptor delta (Homo sapiens) (UniProt Q03181); assay: qHTS assay to identify small molecule antagonists of the peroxisome proliferator-activated receptor delta (PPARd) signaling pathway (AID 743215; active means well fitted inhibition curve with a large enough effect in the signal ratio in the repeat runs, not every such curve was filed as active; the % refers to the signal ratio;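 further: cells stimulated with agonist L165041 at 300 nM final during compound exposure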; further: potency means the concentration at half of the fitted maximal effect)
Outline: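 Cells: HEK293H with a UAS-driven beta-lactamase reporter responsive to PPARd. Compounds were co-added with L165041 (300 nM, final) and incubated 17 h at 37 C before a 2 h room-temperature FRET substrate step and fluorescence reading.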

[14] = qHTS assay to identify small molecule agonists of the farnesoid-X-receptor (FXR) signaling pathway - cell viability counter screen (AID 743218); further: nearly all actives have a fitted effect of over 45% in size; further: potency means the concentration at half of the fitted maximal effect
Outline: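 Cells were seeded, left 5 h at 37 C and 5% CO2, then dosed with compound in DMSO for 16 h. After the beta-lactamase FRET read, CellTiter-Glo was added and luminescence measured 30 min later.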

[15] = qHTS assay to identify small molecule agonists of the AP-1 signaling pathway (AID 1159526; calls by dose curve)
[16] = target: Vitamin D3 receptor (Homo sapiens) (UniProt P11473); assay: qHTS assay to identify small molecule agonists of the vitamin D receptor (VDR) signaling pathway (AID 743222; calls by dose curve)
Outline: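 Cells carrying a VDR-driven beta-lactamase reporter are seeded at 2,000 per well and rested 4 h. Compounds in DMSO are added for 16 h at 37C, and FRET substrate fluorescence is measured after 2 h at room temperature.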

[17] = target: Vitamin D3 receptor (Homo sapiens) (UniProt P11473); assay: qHTS assay to identify small molecule antagonists of the vitamin D receptor (VDR) signaling pathway (AID 743223; active means well fitted inhibition curve with a large enough effect in the signal ratio in the repeat runs, not every such curve was filed as active; the % refers to the signal ratio)
Outline: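 VDR-bla cells were treated with compound plus 3 nM final 1alpha,25-dihydroxyvitamin D3 for 16 h at 37C. Beta-lactamase reporter read by B/G FRET substrate fluorescence after 2 h at room temperature. qHTS format.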

[18] = target: Retinoic acid receptor RXR-alpha (Homo sapiens) (UniProt P19793); assay: qHTS assay to identify small molecule agonists of the RXR signaling pathway (AID 1159527; calls by dose curve; further: potency means the concentration at half of the fitted maximal effect; nearly all actives have a fitted effect of over 35% in size)
Outline: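 GeneBLAzer RXR-alpha-UAS-bla HEK 293T cells in 2% charcoal-stripped FBS medium were exposed to compounds for 16 hr at 37 C in agonist mode. Beta-lactamase reporter read as 460/530 nm FRET ratio after 2 hr substrate loading.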

Chain of Vitamin D3 receptor (Homo sapiens) (P11473 whole entry, looked up): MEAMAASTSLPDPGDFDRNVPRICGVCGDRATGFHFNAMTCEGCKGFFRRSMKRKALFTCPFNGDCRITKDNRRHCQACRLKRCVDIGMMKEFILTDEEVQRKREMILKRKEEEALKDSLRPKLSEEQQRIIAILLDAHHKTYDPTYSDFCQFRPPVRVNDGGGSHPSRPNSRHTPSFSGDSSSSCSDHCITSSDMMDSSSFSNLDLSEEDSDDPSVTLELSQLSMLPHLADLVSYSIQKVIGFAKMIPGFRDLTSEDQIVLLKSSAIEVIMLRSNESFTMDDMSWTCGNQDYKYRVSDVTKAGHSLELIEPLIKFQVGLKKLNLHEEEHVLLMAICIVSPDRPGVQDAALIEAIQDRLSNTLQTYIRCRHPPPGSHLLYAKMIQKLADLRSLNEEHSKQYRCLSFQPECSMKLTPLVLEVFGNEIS
Chain of Peroxisome proliferator-activated receptor delta (Homo sapiens) (Q03181 whole entry, looked up): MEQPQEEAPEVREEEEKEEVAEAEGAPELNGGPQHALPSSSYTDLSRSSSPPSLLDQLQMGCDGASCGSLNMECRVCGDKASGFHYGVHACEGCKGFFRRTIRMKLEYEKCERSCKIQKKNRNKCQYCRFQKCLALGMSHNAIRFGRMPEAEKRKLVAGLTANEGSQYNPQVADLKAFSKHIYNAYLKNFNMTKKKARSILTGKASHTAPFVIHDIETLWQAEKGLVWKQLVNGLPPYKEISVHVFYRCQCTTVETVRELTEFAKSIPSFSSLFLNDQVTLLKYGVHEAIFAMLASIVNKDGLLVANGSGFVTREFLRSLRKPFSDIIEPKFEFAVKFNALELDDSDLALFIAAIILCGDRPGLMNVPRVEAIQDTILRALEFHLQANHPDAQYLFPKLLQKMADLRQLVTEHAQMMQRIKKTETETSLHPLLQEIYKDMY
Chain of Bile acid receptor (Homo sapiens) (Q96RI1 whole entry, looked up): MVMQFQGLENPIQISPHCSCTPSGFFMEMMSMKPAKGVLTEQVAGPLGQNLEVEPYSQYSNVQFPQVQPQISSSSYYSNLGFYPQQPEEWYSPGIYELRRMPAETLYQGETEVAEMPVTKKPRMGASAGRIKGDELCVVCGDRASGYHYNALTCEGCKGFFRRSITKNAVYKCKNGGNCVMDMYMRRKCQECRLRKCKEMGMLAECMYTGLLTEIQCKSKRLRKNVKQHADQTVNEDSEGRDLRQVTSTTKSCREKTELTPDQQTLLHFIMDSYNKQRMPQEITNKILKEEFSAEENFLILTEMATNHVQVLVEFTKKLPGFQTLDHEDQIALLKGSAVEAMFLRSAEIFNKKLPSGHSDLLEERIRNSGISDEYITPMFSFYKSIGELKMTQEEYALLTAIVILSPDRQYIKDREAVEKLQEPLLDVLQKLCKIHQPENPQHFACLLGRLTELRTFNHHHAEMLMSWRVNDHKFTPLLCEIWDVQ
Chain of Retinoic acid receptor RXR-alpha (Homo sapiens) (P19793 whole entry, looked up): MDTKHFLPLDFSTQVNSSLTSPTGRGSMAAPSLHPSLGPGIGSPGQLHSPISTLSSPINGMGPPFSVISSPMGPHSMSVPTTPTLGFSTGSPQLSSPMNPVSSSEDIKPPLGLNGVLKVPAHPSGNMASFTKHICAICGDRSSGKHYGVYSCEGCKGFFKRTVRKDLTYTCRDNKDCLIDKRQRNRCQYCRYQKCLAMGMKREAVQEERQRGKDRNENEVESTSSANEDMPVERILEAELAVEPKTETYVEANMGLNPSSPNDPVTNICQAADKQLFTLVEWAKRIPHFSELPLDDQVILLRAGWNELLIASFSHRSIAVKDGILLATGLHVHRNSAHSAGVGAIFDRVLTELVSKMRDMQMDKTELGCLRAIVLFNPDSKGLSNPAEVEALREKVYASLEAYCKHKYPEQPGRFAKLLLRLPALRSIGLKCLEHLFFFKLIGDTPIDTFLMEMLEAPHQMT

| SMILES | Potency [1] | Potency [2] | Potency [3] | Potency [4] | Potency [5] | Potency [6] | Potency [7] | Potency [8] | Potency [9] | Potency [10] | Potency [11] | Potency [12] | Potency [13] | Potency [14] | Potency [15] | Potency [16] | Potency [17] | Potency [18] |
| --- | --- | --- | --- | --- | --- | --- | --- | --- | --- | --- | --- | --- | --- | --- | --- | --- | --- | --- |
| CC(C)[C@@H](Nc1ccc(C(F)(F)F)cc1Cl)C(=O)OC(C#N)c1cccc(Oc2ccccc2)c1 (stereo partly specified) | inactive | inactive | inactive | inactive | inactive | inactive | inactive | inactive | inactive | – | – | – | – | – | – | – | – | – |
| CC(C)=CC1C(C(=O)OC(C#N)c2cccc(Oc3ccccc3)c2)C1(C)C (stereo unspecified) | inactive | inactive | inactive | – | inactive | inactive | inactive | inactive | inactive | inactive | inactive | inactive | inactive | inactive | inactive | – | – | – |
| [O]=[Cr](=[O])([OH])[O][Cr](=[O])(=[O])[OH] | – | 19.7 µM (active) and 24.5 µM (active) | 17.5 µM (active) and 21.8 µM (active) | 19.7 µM (active) and 21.8 µM (active) | 30.8 µM (active) | 22.1 µM (active) and 34.6 µM (active) | 5.5 µM (active) and 2.43 µM (active) | 4.9 µM (active) and 4.32 µM (active) | 24.8 µM (active) | 22.1 µM (active) and 27.5 µM (active) | – | 7.83 µM (active) and 21.8 µM (active) | – | 27.5 µM (active) | inactive | inactive | – | – |
| O=C1C(Cl)=C(Cl)C(=O)C(Cl)=C1Cl | – | inactive | – | 17.4 µM (active) | 38.9 µM (active) | 54.8 µM (active) | 15.3 µM (active) | 12.1 µM (active) and 30.6 µM (active) | inactive | – | inactive | – | – | inactive and 19.5 µM (active) | – | inactive | – | – |
| CCN(CC)C(=S)S | – | 22.1 µM (active) and 4.87 µM (active) and 7.76 µM (active) | 4.87 µM (active) and 6.92 µM (active) | inactive | 13.8 µM (active) | inactive | inactive | 27.5 µM (active) and 9.63 µM (active) and 12.2 µM (active) | 38.7 µM (active) | – | – | inactive and 6.13 µM (active) and 3.47 µM (active) | – | 12.4 µM (active) | – | inactive | – | – |
| CCC(C)Nc1c([N+](=O)[O-])cc(C(C)(C)C)cc1[N+](=O)[O-] (stereo unspecified) | – | inactive | – | inactive | inactive | inactive | inactive | inactive | inactive | inactive | inactive | inactive | inactive | inactive | inactive | – | inactive | – |
| Nc1nc(N)c(N)c(N)n1 | – | inactive | inactive | inactive | inactive | inactive | inactive | inactive | inactive | – | – | inactive | – | inactive | inactive | – | inactive | – |
| CCC[CH2][Sn]([CH2]CCC)([CH2]CCC)[CH2]CCC | – | – | 38.9 µM (active) | 49 µM (active) | 30.9 µM (active) | 21.9 µM (active) | 10.9 µM (active) | 6.11 µM (active) | 21.9 µM (active) | 43.6 µM (active) | – | – | 15.5 µM (active) | 49 µM (active) | – | – | – | 0.0871 µM (active) |
| CN(C)C(=S)SSC(=S)N(C)C | – | 121 nM (active) and 43.6 nM (active) and 237 nM (active) | 85.9 nM (active) and 27.5 nM (active) and 188 nM (active) | – | 0.674 µM (active) | inactive | 33.9 µM (active) and 433 nM (active) and 422 nM (active) | 85.1 nM (active) and 344 nM (active) and 266 nM (active) | 5.49 µM (active) and 9.52 µM (active) | – | – | 108 nM (active) and 30.9 nM (active) and 298 nM (active) | – | 121 nM (active) and 30.9 nM (active) and 841 nM (active) | – | inactive | – | – |
| CC[C@H](C)[C@H]1O[C@]2(C=C[C@@H]1C)C[C@@H]1C[C@@H](C/C=C(\C)[C@@H](O[C@H]3C[C@H](OC)[C@@H](O[C@H]4C[C@H](OC)[C@@H](NC)[C@H](C)O4)[C@H](C)O3)[C@@H](C)/C=C/C=C3\CO[C@@H]4[C@H](O)C(C)=C[C@@H](C(=O)O1)[C@]34O)O2 | – | 8.71 µM (active) | – | 4.36 µM (active) | 34.7 µM (active) | 19.5 µM (active) | 13.7 µM (active) | 3.86 µM (active) | 13.8 µM (active) | 3.09 µM (active) | – | 3.89 µM (active) | – | 5.49 µM (active) | – | – | – | – |
| O=[N+]([O-])c1cc(C(F)(F)F)c(Cl)c([N+](=O)[O-])c1Nc1ncc(C(F)(F)F)cc1Cl | – | 21.9 µM (active) | 4.9 µM (active) | – | 11 µM (active) | 12.3 µM (active) | 4.86 µM (active) | 1.37 µM (active) | 11 µM (active) | 8.71 µM (active) | – | – | – | – | – | – | – | – |
| O=C1C[C@@H]2OCC=C3CN4CC[C@]56c7ccccc7N1[C@H]5[C@H]2[C@H]3C[C@H]46 | – | inactive | inactive | inactive | inactive | inactive | inactive | inactive | inactive | inactive | – | – | – | – | inactive | – | – | – |
| CCOP(=O)(OCC)Oc1nc(Cl)c(Cl)cc1Cl | – | – | 4.34 µM (active) | – | inactive | inactive | inactive | 48.3 µM (active) | inactive | 38.7 µM (active) | – | – | 12.2 µM (active) | – | – | inactive | – | – |
